High-throughput results: PubChem, several laboratories
Rce1 inh: yeast Rce1p protease inhibitors, primary screen, biochemical, fluorescence, cell-free homogeneous; yeast membranes, quenched prenylated peptide cleavage fluorescence; calls only; 290,000 compounds, 0.27% hits; AID 2563, 2010;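 active means fall in fluorescence gain of 50% or more versus controls, with final raw signal at or below 3038400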;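 further: plate controls were neutral control wells for no effect and wells lacking membranes for full effect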
Target sequence (Q03530 whole entry, looked up): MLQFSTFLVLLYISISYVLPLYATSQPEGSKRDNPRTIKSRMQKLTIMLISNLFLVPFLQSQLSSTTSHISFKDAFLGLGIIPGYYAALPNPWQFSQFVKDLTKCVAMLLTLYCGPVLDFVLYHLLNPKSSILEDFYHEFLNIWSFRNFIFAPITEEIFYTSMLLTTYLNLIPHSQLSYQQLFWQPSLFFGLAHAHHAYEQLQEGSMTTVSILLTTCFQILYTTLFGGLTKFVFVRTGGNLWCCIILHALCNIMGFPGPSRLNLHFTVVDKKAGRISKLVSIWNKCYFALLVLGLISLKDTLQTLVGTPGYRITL
MEKK3 PB1 HTS: modulators of MEKK3-MEK5 PB1 binding, primary screen, biochemical, wildtype MEKK3, multiplex bead flow cytometry, Alexa488-MEK5 | binding response (% of control), % at 10 µM | AID 1529, 2009 | bead-based flow cytometry, Alexa488-MEK5 binding to MEKK3; actives lie on both sides; 0 = blocked by unlabeled MEK5, 100 = vehicle | Mitogen-activated protein kinase kinase kinase 3 (Homo sapiens), Q99759 | 290,000 compounds, 1.4% hits;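 active means binding response more than 3 SD above or below the average of its plate-row segment, actives on both sides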;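 further: Alexa488 bead fluorescence after subtracting the streptavidin-only scavenger bead signal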
MEKK2mut PB1 HTS: MEK5 binding signal on mutant MEKK2 PB1, primary screen, biochemical, multiplex bead flow cytometry, Alexa488-MEK5. AID 1530, 2009. 290,000 compounds, 0.35% hits. percent response, % at 10 µM. Alexa488-MEK5 binding to MEKK2 mutant; in the data active means percent response above about 24%, passing the limit was not always enough
UBC13 polyUb: UBC13 polyubiquitin chain formation inhibitors, primary screen, biochemical, TR-FRET, uHTS; 330,000 compounds, 0.47% hits; Ubiquitin-conjugating enzyme E2 N (Homo sapiens), P61088; inhibition, % at 20 µM; AID 485273, 2010; in the data active means inhibition above about 45%, passing the limit was not always enough
Target sequence (P61088 whole entry, looked up): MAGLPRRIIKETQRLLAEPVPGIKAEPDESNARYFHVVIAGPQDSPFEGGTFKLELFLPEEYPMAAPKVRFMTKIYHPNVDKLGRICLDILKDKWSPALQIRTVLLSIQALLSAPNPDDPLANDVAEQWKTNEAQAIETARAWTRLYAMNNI
MEKK2 WT-MEK5: modulators of MEK5 binding to wildtype MEKK2, primary screen, biochemical, multiplex bead flow cytometry, Alexa488-MEK5. Alexa488-MEK5 binding to MEKK2 WT; actives lie on both sides. Mitogen-activated protein kinase kinase kinase 2 (Homo sapiens), Q9Y2U5. 290,000 compounds, 1.1% hits. binding response (% of control), % at 10 µM; in the data active means binding response below about 67% or above about 130%
Casp3 counter: CASP3 inhibitor validation, counterassay for project on UBE2N polyubiquitination blockers, biochemical, one dose | inhibition, % at 20 µM | Recombinant caspase-3, Caspase-Glo 3/7 luminescence, 60 min | shares compounds with UBC13 polyUb | 1,400 compounds, 4% hits;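 active means mean inhibition across replicates above about 26%, limit read from the data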;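 further: plate controls were DMSO with caspase-3 for no effect and DMSO wells lacking enzyme for full effect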
UBC13 conf: UBC13 polyubiquitination inhibitors, single-point retest, confirmation, biochemical, TR-FRET, single concentration. shares compounds with UBC13 polyUb. inhibition, % at 10 µM. 1,400 compounds, 68% hits. AID 488859, 2010; in the data active means inhibition above about 45%
Active calls of the source: *; i = inactive; ? = inconclusive; · = no result given. This is a sample that favours compounds with a hit; in the whole collection about 2.5% have one here.

SMILES	Rce1 inh	MEKK3 PB1 HTS	MEKK2mut PB1 HTS	UBC13 polyUb	MEKK2 WT-MEK5	Casp3 counter	UBC13 conf
Brc1c(CSc2nc3ccccc3s2)nc2ncccn12	i	99.0	15.0	0.3	109.0	·	·
CCC[C@@H](CN1CCC[C@H]1CN1C(N)=NC[C@@H]1Cc1ccccc1)N1C[C@@H]([C@H](C)CC)N(CCc2ccc(Cl)c(Cl)c2)C1=N	·	·	·	73.6*	·	0.4	73.5*
Cc1ccc(Cn2cc(C(=O)c3ccc(F)cc3)c(=O)c3cc4c(cc32)OCCO4)cc1	i	114.0	-2.0	45.1*	101.0	-1.4	?
O=C(O)c1ccccc1C(=O)Nc1ccccc1	i	101.0	2.0	-2.2	103.0	·	·
Cc1ccc2[nH]c(=O)c3cc(C(=O)NCCN4CCN(C)CC4)sc3c2c1	i	97.0	2.0	18.1	98.0	·	·
C[C@@H](CC#N)CN1CC[C@H](C(C)(C)C)CCC1=O	i	99.0	0.0	0.8	104.0	·	·
COc1cccc(C(=O)Nc2nnc(SCC(=O)Nc3ccc(NC(C)=O)cc3)s2)c1	i	100.0	7.0	-9.7	101.0	·	·
O=c1c2sccc2[nH]c(=S)n1-c1ccccc1	i	103.0	-3.0	64.6*	101.0	1.9	?
COCCNC(=O)CCC1CCN(Cc2ccc(-c3ccccc3)cc2)CC1	i	107.0	6.0	4.8	108.0	·	·
COc1ccc(CNC(=O)c2coc(=O)c3ccccc23)cc1	i	53.0	-16.0	23.1	57.0	·	·
CN1CCN(C2CCN(Cc3ccc(O)c4ncccc34)CC2)CC1	·	·	·	60.2*	·	-1.0	69.6*
O=C(CSc1ncccn1)Nc1cc(Cl)ccc1[N+](=O)[O-]	i	108.0	-3.0	0.0	100.0	·	·
O=C(Cn1c(O)c(/C=C2\C=Nc3ccccc32)sc1=O)N1CCOCC1	i	99.0	0.0	-6.7	99.0	·	·
O=C(N/N=C/c1cccc(F)c1)NC1CCCCC1	i	102.0	16.0	-6.9	116.0	·	·
COc1ccc(NC(=O)CC2SC(=NCC3CCCO3)NC2=O)cc1 (stereo unspecified)	i	99.0	-2.0	-0.5	98.0	·	·
Cc1ccc(S(=O)(=O)Nc2ccc(NC(=O)c3c(F)c(F)c(F)c(F)c3F)cc2)cc1	i	104.0	-4.0	-8.2	98.0	·	·
NC(N)=NCCCC(NC(=O)c1ccccc1)C(=O)Nc1ccc2ccccc2c1 (stereo unspecified)	·	·	·	48.4*	·	-0.8	29.7
O=C1c2cccc3cccc(c23)N1Cc1cccc(F)c1	i	110.0	3.0	76.4*	101.0	-1.7	90.2*
CCN(CC)CCn1c(SCC(=O)NCc2ccco2)nc2c(sc3ccccc32)c1=O	i	104.0	5.0	-4.5	112.0	·	·
CCCCCCCCOC(=O)c1c(CSC(=N)N)n(C)c2cc(Br)c(OC(C)=O)cc12	i	105.0	136.0*	95.5*	281.0*	4.4	113.7*
C#CCOCCOCCOCCNc1nc(N2CCN(C(=O)CCCCCCCCCCNC(=O)[C@H](CCCCN)n3cc(C)nn3)CC2)nc(N2CCN(C(=O)CCCCCCCCCCNC(=O)[C@H](CCCN=C(N)N)n3cc(C[C@@H](C)CC)nn3)CC2)n1	·	·	·	122.6*	·	-3.2	127.3*
Cc1ccc2nc(N(CCCN(C)C)C(=O)CN3C(=O)c4ccccc4C3=O)sc2c1	i	100.0	9.0	19.2	125.0	·	·
CCOC(=O)c1cc(C(=O)OCC)c(=O)[nH]c1SCc1ccccc1	i	98.0	3.0	-6.5	101.0	·	·
COC(=O)C1=C(C)N(Cc2ccccc2)C(=NCCc2c[nH]c3ccccc23)N[C@H]1c1cccc(F)c1	·	·	·	61.9*	·	0.6	64.3*
COC(=O)c1c(NC(=O)C(=O)N2CCCC2)sc2c1CC(C)(C)OC2	i	101.0	4.0	47.8*	102.0	-3.4	100.5*
SMILES	Rce1 inh	MEKK3 PB1 HTS	MEKK2mut PB1 HTS	UBC13 polyUb	MEKK2 WT-MEK5	Casp3 counter	UBC13 conf
Oc1ccc(CN2CCN(Cc3ccccc3)CC2)c2cccnc12	i	75.0	-1.0	66.3*	107.0	-0.2	102.6*
Cc1n[nH]c(=O)nc1NCc1ccc(Cl)cc1	i	104.0	5.0	4.2	108.0	·	·
CC1(C)Cc2c(sc(NC(=O)C(=O)N3CCCC3)c2C(N)=O)CO1	i	103.0	-5.0	85.6*	98.0	4.0	104.8*
CC[C@H](C)Cc1cn([C@@H](CCCCN)C(=O)NCCCCCCCCCCC(=O)N2CCNCC2)nn1	i	·	·	47.0*	·	1.9	45.0*
COc1ccc(NC(=O)CS(=O)(=O)c2cn(CC(=O)N3CCOCC3)c3ccccc23)cc1	i	104.0	6.0	-4.0	104.0	·	·
COc1ccc(OCC(=O)NNC(=O)c2ccccn2)cc1	i	·	·	68.9*	·	-3.1	95.5*
Cc1cccc(C)c1NC(=O)CN1C(=O)S/C(=C\c2cccn2-c2cccc(C(=O)O)c2)C1=O	i	99.0	-1.0	-16.9	100.0	·	·
Cc1ccnc(NCc2c(O)ccc3ccccc23)c1	i	102.0	1.0	54.0*	102.0	-1.0	75.6*
COc1cc2c3c(c1)c(N=NC(N)=S)c(O)n3C(C)(C)C=C2C	i	104.0	2.0	80.3*	98.0	2.8	84.1*
O=C(N/N=C/c1ccc([N+](=O)[O-])o1)c1cc2ccccc2o1	i	100.0	0.0	1.4	98.0	·	·
